# The list is not random: actives were taken first. Their share in the collection is about 2.4%.
# Anthrax LT inh: blocks cellular internalization of anthrax lethal toxin | Cells, anthrax lethal toxin internalization, FRET ratio (460/530) | Potency, µM (titrated, usually from 40 µM), without a hit: at the top dose activity change, negative = inhibition, most hits filed as inhibitors | actives 0.67% (n = 70,000); further: on the % scale 0 is the no-effect control and ±100 the full control effect; nearly all actives have a fitted effect of over 50% in size
# AmpC inh det: inhibitors of E. coli AmpC beta-lactamase with detergent | P00811 | purified AmpC, nitrocefin hydrolysis with detergent | Potency, µM (highest dose often 28.7 µM), for inactives: at the highest dose activity change, negative = inhibition | actives 0.09% (n = 71,000) | AID 584; active means well fitted curve in the direction sought with a large enough effect; inconclusive means small, poorly fitted or top-dose-only effect; further: on the % scale 0 is the no-effect control and ±100 the full control effect
# Target sequence (P00811 whole entry, looked up): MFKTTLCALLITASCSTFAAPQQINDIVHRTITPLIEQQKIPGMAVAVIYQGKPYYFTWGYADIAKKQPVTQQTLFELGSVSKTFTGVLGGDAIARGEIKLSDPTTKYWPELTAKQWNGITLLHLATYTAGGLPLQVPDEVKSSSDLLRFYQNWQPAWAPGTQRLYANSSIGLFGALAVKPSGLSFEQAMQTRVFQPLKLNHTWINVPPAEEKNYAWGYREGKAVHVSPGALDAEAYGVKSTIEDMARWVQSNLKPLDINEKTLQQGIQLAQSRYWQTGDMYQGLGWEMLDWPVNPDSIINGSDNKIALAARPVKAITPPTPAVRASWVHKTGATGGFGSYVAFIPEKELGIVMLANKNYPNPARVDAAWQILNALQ
#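 E. coli AmpC (5.3 nM) in 20 mM phosphate pH 7.0 with 0.01% Triton X-100, preincubated 15 min RT with compound; nitrocefin (2 uL of 800 uM stock) hydrolysis followed by 480 nm absorbance every 20 s over 4 min.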
# SmPrx2 inh: Schistosoma mansoni Prx2 inhibition. S. mansoni Prx2 activity coupled to TGR/GSH (TGR is thioredoxin glutathione reductase), NADPH fluorescence loss, qHTS. Potency, µM. actives 0.07% (n = 65,000). AID 448
#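 qHTS, coupled TGR/Prx2 format; 15 min compound preincubation at RT; reaction started with H2O2 (2.5 mM aliquot); kinetic NADPH fluorescence decrease, ex 365/em 450 nm.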
# AmpC inh no det: AmpC beta-lactamase inhibition, detergent-free assay | AID 585 | AmpC nitrocefin hydrolysis, absorbance 480 nm, no detergent | P00811 | Potency, µM (series often up to 28.7 µM), inactives show at the top dose activity change, negative = inhibition | actives 1.8% (n = 71,000); further: % of control where 0% means no effect
#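 AmpC, 20 mM phosphate pH 7.0; 15 min cpd preinc, RT; start with nitrocefin (800 uM stock); A480 kinetic read, 20 s intervals, 4 min. No-enzyme wells = negative control.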
# An asterisk follows results filed as active; ? = inconclusive; · = no result given; [ ] = another dose, or the depositor's remark. Unless noted, the call rests on the fitted dose curve. Potency means the concentration at half of the fitted maximal effect.
SMILES,Anthrax LT inh,AmpC inh det,SmPrx2 inh,AmpC inh no det
CCOC(=O)CCc1c(C)nc2c(c(C)nn2C(C)(C)C)c1C,?,12.7%,>57,3.98µM*[single pt active]
O=C(Nc1nc(-c2ccc(Cl)s2)cs1)c1cccs1,?,4.2%,>57,?
CCCC[C@@H]1C[C@H]1[C@@H](NP(=O)(c1ccccc1)c1ccccc1)c1ccccc1OC,12.6µM*,14.6%,·,7.7%
NC(=NCCc1ccc(I)cc1)SCCCc1cnc[nH]1,?,1.4%,>57,12.4%
CCOC(=O)c1c(N)nn(C(C)=O)c1-c1ccccc1,-1.0%,-6.6%,>57,2.2%
CC(C)(C)c1cc(Br)ccc1OCC(=O)Nc1ncn[nH]1,7.94µM*,4.2%,·,-3.2%
O=C(CC1Sc2ncnn2C1=O)Nc1ccc(Br)cc1 (configuration not stated),?,10.7%,>57,5.01µM*
CN1CCc2c(sc3c2C(=O)NC(c2ccco2)N3)C1 (configuration not stated),?,22.0%,>57,8.9%
COc1ccc(OC)c(-c2cc(C(=O)Nc3c(C)n(C)n(-c4ccccc4)c3=O)no2)c1,-6.4%,-1.7%,7.08*,35.7%
CC1(C)S[C@@H]2[C@H](NC(=O)[C@@H](NC(=O)N3CCNC3=O)c3ccccc3)C(=O)N2[C@H]1C(=O)O,-1.3%[3.58 µM],7.94µM*,>57,5.01µM*
Clc1ccc(-n2nnnc2Sc2ncnc3sccc23)cc1,6.31µM*,-5.3%,?,-8.0%
Cc1ccc(S(=O)(=O)CCC(=O)c2ccc(O)cc2O)cc1,12.6µM*,6.7%,·,12.6µM*
CC1(C)S[C@@H]2[C@H](NC(=O)[C@@H](N)c3ccccc3)C(=O)N2[C@H]1C(=O)O[C@H]1OC(=O)c2ccccc21,-7.0%[3.58 µM],?,>57,0.0398µM*
CCC(=O)Oc1ccc2c(C)cc(=O)oc2c1C,?,3.1%,?,-5.1%
Cc1cccc(NCc2nc(-c3ccccc3)no2)c1,?,9.7%,>57,2.51µM*[single pt active]
CCCNC(=O)C(Cc1ccccc1)NS(=O)(=O)c1ccc2c(c1)CCC(=O)N2 (configuration not stated),-13.7%,12.7%,>57,3.98µM*[single pt active]
Cc1cccc(C)c1OCC(O)Cn1ccnc1C (configuration not stated),-8.2%,2.0%,>57,3.98µM*[single pt active]
CN(C)C(=O)c1ccc(-c2nc(NCc3ccccc3)c3ccccc3n2)cc1,-13.6%,13.9%,>57,90.0%
Cc1cccc(OCC(O)CN2C(C)(C)CC(O)CC2(C)C)c1C (configuration not stated),-2.8%,-0.7%,>57,14.6%
CCn1c2ccccc2c2cc(NC(=O)C3CCN(S(=O)(=O)c4cccs4)CC3)ccc21,-28.5%,-1.1%,>57,12.6µM*
Cc1cc(N2CCN(S(=O)(=O)c3ccc(Cl)cc3)CC2)c2ccccc2n1,10µM*,-4.2%,·,122.6%
NC(=O)SCC(=O)Nc1ccc(Cl)c(Cl)c1,-11.0%,8.0%,·,5.01µM*
COc1cccc(-n2c(Cc3cc(=O)[nH]c(=O)[nH]3)nnc2SC(C)C)c1,5.2%,12.5%,>57,3.98µM*[single pt active]
CCOc1c(C(N)=O)c(-c2ccccc2)c2c(=O)[nH]c3ccccc3n12,?,0.9%,>57,12.6µM*
Cc1ccc2oc(=O)c3cc(C(=O)N4CCN(C(=O)c5ccco5)CC4)sc3c2c1,-4.1%,12.5%,>57,2.4%
SMILES,Anthrax LT inh,AmpC inh det,SmPrx2 inh,AmpC inh no det
Cc1cc(C)cc(NC(=O)CSc2nnc(Cn3c(=O)sc4ccccc43)n2C)c1,-1.2%,8.6%,>57,3.98µM*[single pt active]
CN1CCc2c(sc3c2C(=O)NC(c2cccc(OC(=O)c4cccs4)c2)N3)C1 (configuration not stated),?,11.6%,>57,3.16µM*[single pt active]
COc1ccc(C(=O)CCC(=O)N2CCN(c3ccc(N4CCOCC4)nn3)CC2)cc1,5.0%,10.2%,>57,68.2%
CC1=CS/C(=C(/C#N)C(=O)N2CCCCC2)N1c1ccccc1,1.7%,-1.1%,·,5.0%
O=C(O)[C@@H]1[C@H](C(=O)O)[C@H]2C(=O)C=C[C@H]1N2Cc1ccccc1,?,-2.7%[5.75 µM],>57,-0.9%[5.75 µM]
CCOC(=O)c1c(-c2ccccc2)c(C(C)=O)c(=O)n(C)c1C,2.8%,7.9%,>57,3.98µM*[single pt active]
O=C(O)c1ccc(NS(=O)(=O)c2ccsc2C(=O)O)cc1,-0.4%,·,·,·
O=C(Nc1nnc(COc2ccccc2)s1)c1ccco1,-1.1%,-1.8%,>57,-0.4%
Cc1ccc(CNC(=O)C2CCCN(S(=O)(=O)c3cccnc3)C2)cc1 (configuration not stated),-8.7%,-2.7%,>57,26.5%

# High-throughput results as filed in PubChem.
